Laboratory results reported in PubChem BioAssay.
Measured potencies and affinities stand elsewhere. Inconclusive results are not listed. The source made the active and inactive calls.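 Rule for the calls, unless noted: active = fitted dose curve reaches 40% lysis signal rise at or below the highest valid concentration tested for that sample; inconclusive = flat fit between 30% and 70%, or poor curve fit; inactive = signal falls, stays flat within 30%, or no crossing.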

Assays:
[1] = Cryptococcus neoformans growth inhibition, dose response, Alamar Blue, cherry-picks (AID 686998;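 active = falling signal with fitted half-maximal potency no higher than twice the top valid tested dose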)
[2] = inducers of Cryptococcus neoformans cell lysis, dose response, AK release luminescence, cherry-picks (AID 687000);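 note: luminescent detection of adenylate kinase leaking from lysed yeast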
[3] = HepG2 cell cytotoxicity, dose response, cytotoxicity control, cherry-picks, set 2 (AID 687002;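 active = a dose-response fit showing signal loss, with half-maximal concentration no higher than twice the top tested dose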)
[4] = HeLa cell cytotoxicity, dose response, cytotoxicity control, ATP luminescence, cherry-pick samples (AID 687004;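 active = a fitted half-maximal concentration no higher than twice the top valid tested dose, with signal falling as cells die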)

Measured: outcome

Cc1cc(C(=O)Nc2ccc3c(c2)C(=O)N(C)[C@@H]2CC[C@@H](CC(=O)N[C@@H](C)c4ccccc4)O[C@@H]2CO3)no1
inactive: all assays above

CC(C)c1ccc(S(=O)(=O)N2CCN(CC(=O)Nc3ccc4c(c3)OCO4)CC2)cc1
inactive: all assays above

CC(Sc1ncnc2c1cnn2-c1ccccc1)C(=O)Nc1ccc(N2CCOCC2)cc1 (stereo unspecified)
inactive: all assays above

CC(C)NC(=O)Nc1ccc2c(c1)C(=O)N([C@@H](C)CO)C[C@@H](C)[C@H](CN(C)C(=O)Cc1ccccc1)OCCCC[C@@H](C)O2
inactive: all assays above

O=C(Nc1ccccc1)N1CCCCN2[C@H](C1)[C@H](c1ccc(C#CC3CC3)cc1)[C@@H]2CO
inactive: all assays above

CCC(=O)N1[C@H](CO)[C@H](c2ccccc2)[C@H]1CN(CC)C(=O)c1cccc(F)c1
inactive: all assays above

O=C(NC1CCCCC1)N[C@@H]1CC[C@@H](CCNS(=O)(=O)c2ccc(Cl)cc2)O[C@H]1CO
inactive: all assays above

O=C(Nc1ccc(F)cc1)N1C[C@@H]2[C@H](c3ccccc31)[C@H](CO)N2Cc1cocn1
inactive: all assays above

C[C@@H]1CCCCO[C@@H](CN(C)S(=O)(=O)c2ccc(F)cc2)[C@@H](C)CN([C@@H](C)CO)C(=O)c2cc(NS(=O)(=O)c3ccc(F)cc3)ccc2O1
inactive: all assays above

O=C(c1ccco1)N1N=C(c2cccs2)CC1c1ccccc1O (stereo unspecified)
inactive: all assays above

C[C@@H]1CCCCO[C@H](CN(C)C(=O)c2ccncc2)[C@H](C)CN([C@H](C)CO)C(=O)c2cc(NC(=O)CCC(F)(F)F)ccc2O1
inactive: all assays above

O=C(C[C@H]1CC[C@H]2[C@@H](COC[C@H](O)CN2Cc2cccc(Cl)c2)O1)Nc1nccs1
inactive: all assays above

O=C(C[C@H]1CC[C@@H](NC(=O)c2ccc3c(c2)OCO3)[C@@H](CO)O1)NCc1ccc(F)cc1
inactive: all assays above

CC(C)NC(=O)N[C@H]1CC[C@@H](CCNC(=O)C2CC2)O[C@@H]1CO
inactive: all assays above

COc1ccc(C2CC(c3cccs3)=NN2C(=O)c2ccc(Br)o2)cc1 (stereo unspecified)
inactive: all assays above

COCC#Cc1cnc2c(c1)C(=O)N([C@H](C)CO)C[C@H](C)[C@H](CN(C)C(=O)C1CC1)O2
inactive: all assays above

CCC(=O)N[C@@H]1C=C[C@H](CC(=O)NCC2CCCCC2)O[C@H]1CO
inactive: all assays above

CC(C)NC(=O)Nc1ccc2c(c1)CC(=O)N([C@@H](C)CO)C[C@@H](C)[C@@H](CN(C)S(=O)(=O)c1ccc(Cl)cc1)O2
inactive: all assays above

C/C=C/c1ccc([C@@H]2[C@@H](CNC(=O)C3CC3)N(C(=O)CC)[C@H]2CO)cc1
inactive: all assays above

COCC(=O)NC[C@@H]1N[C@@H](CO)[C@H]1c1ccc(C2=CCCC2)cc1
inactive: all assays above

Cc1cc(C)c(N2CCCC2C(=O)Nc2cccc(C(F)(F)F)c2)c(C)c1 (stereo unspecified)
inactive: all assays above

COc1ccccc1CNC(=O)COc1ccc2c(c1)CCC2
inactive: all assays above

C[C@@H](O)C#Cc1ccc([C@@H]2[C@H](CO)N3CCCCN(CC4CC4)C[C@@H]23)cc1
inactive: all assays above

Cc1noc(C)c1S(=O)(=O)Nc1ccc2c(c1)C(=O)N([C@@H](C)CO)C[C@H](C)[C@@H](CN(C)Cc1ccc3c(c1)OCO3)OCCCC[C@@H](C)O2
inactive: all assays above

CC(=O)N1[C@@H](CO)[C@H](c2ccc(-c3ccccc3)cc2)[C@@H]1CNC(=O)C1CC1
inactive: all assays above

CNC[C@@H]1OCCCC[C@H](C)Oc2ccc(NC(=O)c3ccccc3)cc2C(=O)N([C@@H](C)CO)C[C@@H]1C
inactive: all assays above

C[C@H](O)C#Cc1ccc([C@H]2[C@H](CO)N3CCCCN(CC4CCOCC4)C[C@@H]23)cc1
inactive: all assays above

CO[C@H]1CN(C)C(=O)c2cc(NC(=O)C3CCOCC3)ccc2OC[C@@H](C)NC[C@H]1C
inactive: all assays above

C[C@@H]1CN([C@@H](C)CO)S(=O)(=O)c2ccc(C#C[C@@H](C)O)cc2O[C@@H]1CN(C)C(=O)C1CCCCC1
inactive: all assays above

CO[C@H]1CC[C@@H]2CCOc3c(C#N)cccc3C(=O)N(C)C[C@H](OC)[C@@H](C)C(=O)N(C)C[C@@H]1O2
inactive: all assays above

CC(C)C#Cc1ccc2c(c1)O[C@H](CN(C)C(=O)Cc1ccccn1)[C@H](C)CN([C@H](C)CO)S2(=O)=O
inactive: all assays above

O=C(C[C@@H]1CC[C@H]2[C@@H](COC[C@H](O)CN2Cc2cccc(C(F)(F)F)c2)O1)NCc1ccccc1
inactive: all assays above

C[C@H]1CCCCO[C@H](CN(C)S(=O)(=O)c2ccc(Cl)cc2)[C@@H](C)CN([C@@H](C)CO)C(=O)c2cc(NS(=O)(=O)c3cccs3)ccc2O1
inactive: all assays above

CO[C@@H]1CN(C)C(=O)c2ccc(NC(C)=O)cc2OC[C@@H](C)N(C(=O)c2ccccn2)C[C@H]1C
inactive: all assays above

CCCN1C[C@H](C)[C@@H](OC)CN(C)C(=O)c2cc(NC(=O)c3cccc(F)c3)ccc2OC[C@H]1C
inactive: all assays above

COc1ccc(NC(=O)c2noc(C(C)C)c2[N+](=O)[O-])cc1
inactive: all assays above

COc1ccccc1-c1cnc2c(c1)C(=O)N([C@H](C)CO)C[C@@H](C)[C@H](CN(C)Cc1cncnc1)O2
inactive: all assays above

Cc1noc(C)c1S(=O)(=O)Nc1ccc2c(c1)CC(=O)N([C@@H](C)CO)C[C@@H](C)[C@@H](CN(C)S(=O)(=O)c1cccs1)O2
inactive: all assays above

Cc1noc(C)c1NC(=O)Nc1ccc2c(c1)C(=O)N(C)[C@H]1CC[C@H](CC(=O)N[C@H]3CCN(Cc4ccccc4)C3)O[C@H]1CO2
inactive: all assays above

C[C@@H]1CN([C@H](C)CO)C(=O)Cc2cc(NC(=O)CCCCCC(=O)Nc3ccccc3N)ccc2O[C@H]1CN(C)Cc1ccc2c(c1)OCO2
inactive: all assays above

COc1ccccc1C#Cc1ccc2c(c1)O[C@@H](CN(C)C(C)=O)[C@@H](C)CN([C@H](C)CO)S2(=O)=O
inactive: all assays above

C[C@@H]1CN([C@H](C)CO)C(=O)Cc2cc(NC(=O)Nc3cccc4ccccc34)ccc2O[C@@H]1CN(C)Cc1ccc(C(=O)O)cc1
inactive: all assays above

C[C@H]1CN([C@@H](C)CO)C(=O)c2cc(NC(=O)Nc3ccc4c(c3)OCO4)ccc2O[C@@H]1CN(C)CC1CCCCC1
inactive: all assays above

COCC(=O)Nc1ccc2c(c1)OC[C@@H](C)N(C(=O)Cc1cccnc1)C[C@H](C)[C@@H](OC)CN(C)C2=O
inactive: all assays above

C[C@H]1CN([C@@H](C)CO)C(=O)c2cc(NC(=O)Nc3cccc4ccccc34)ccc2O[C@@H]1CN(C)C(=O)Nc1ccc(C(F)(F)F)cc1
inactive: all assays above

C[C@@H]1CN([C@@H](C)CO)C(=O)c2cccc(NC(=O)c3ccncc3)c2O[C@H]1CN(C)C(=O)Nc1ccccc1
inactive: all assays above

COCC#Cc1cnc2c(c1)C(=O)N([C@H](C)CO)C[C@@H](C)[C@@H](CN(C)C(=O)Nc1ccc(OC)cc1)O2
inactive: all assays above

C[C@H](CO)N1C[C@H](C)[C@@H](CN(C)S(=O)(=O)c2ccccc2)Oc2c(NC(=O)Nc3cccc4ccccc34)cccc2C1=O
inactive: all assays above

CN1C(=O)c2cc(NS(=O)(=O)c3cccc(F)c3)ccc2OC[C@H]2O[C@H](CC(=O)O)CC[C@H]21
inactive: all assays above

CC(=O)N1[C@@H]2CN(S(=O)(=O)c3ccccc3F)c3ccccc3[C@@H]2[C@@H]1CO
inactive: all assays above

CC(C)NC(=O)Nc1cccc2c1O[C@H](CN(C)C)[C@H](C)CN([C@H](C)CO)C2=O
inactive: all assays above

C[C@@H]1CN([C@H](C)CO)C(=O)c2cccc(NC(=O)C3CC3)c2O[C@H]1CN(C)Cc1ccc(C(=O)O)cc1
inactive: all assays above

CC(C)NC(=O)Nc1ccc2c(c1)C(=O)N([C@@H](C)CO)C[C@@H](C)[C@@H](CN(C)S(=O)(=O)c1ccc(Cl)cc1)OCCCC[C@@H](C)O2
inactive: all assays above

C[C@@H]1CN([C@H](C)CO)C(=O)c2cc(NC(=O)Nc3cccc4ccccc34)ccc2O[C@@H](C)CCCCO[C@@H]1CN(C)Cc1ccc2c(c1)OCO2
inactive: all assays above
